Compound activity as filed in PubChem.
In the library only some 6% were active in any assay of this set; here they are far more common.
D1 agonist – agonists of human D1 dopamine receptor. AID 504660. actives 1% (n = 360,000). activation, % at 2 µM. HEK293 T-REx D1 cells, calcium flux, agonist mode; in the data active = activation above about 30%
Target sequence (P21728 whole entry, looked up): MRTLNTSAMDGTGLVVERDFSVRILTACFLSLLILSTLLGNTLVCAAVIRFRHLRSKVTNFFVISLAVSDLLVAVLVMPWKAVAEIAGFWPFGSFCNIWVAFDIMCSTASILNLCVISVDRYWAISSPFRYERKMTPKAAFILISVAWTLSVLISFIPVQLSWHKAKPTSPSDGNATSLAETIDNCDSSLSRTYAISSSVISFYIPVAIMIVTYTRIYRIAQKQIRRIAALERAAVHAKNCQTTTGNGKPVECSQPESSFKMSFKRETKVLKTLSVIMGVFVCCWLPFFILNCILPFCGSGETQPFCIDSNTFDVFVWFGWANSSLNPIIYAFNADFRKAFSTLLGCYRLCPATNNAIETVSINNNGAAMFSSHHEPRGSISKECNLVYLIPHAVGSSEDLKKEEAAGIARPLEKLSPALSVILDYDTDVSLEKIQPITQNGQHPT
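Inducible HEK293 T-REx D1 cells, force-coupled to calcium signalling, were plated at 4000 cells/well with tetracycline and held overnight at 30 C. After no-wash calcium dye loading, compound-evoked calcium rise over 180 s flagged agonists.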
DRD3 agonist – agonists of human D3 dopamine receptor | max activation, % | D3R DiscoveRx beta-arrestin cells, luminescence, 90 min | actives 0.58% (n = 410,000) | AID 652048; in the data active = max activation above about 30%
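Cells at 1500/well, incubated overnight, then treated with pinned compounds (dopamine as control) for 90 min at 37 degrees C. DiscoveRx reagent added for 30 - 60 minutes at room temperature; luminescence read.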
BCR signal inh – inhibitors of chronic active B-cell receptor signaling; ABC-DLBCL IkBa-CBG/CBR reporter, luminescence ratio, 4 h; Potency, µM (series often up to 46.1 µM), usual class: inhibitors; actives 0.05% (n = 340,000); active = well fitted inhibition curve with a large enough effect in the signal ratio, with a control signal flat, not every such curve was filed as active; inconclusive = small, poorly fitted or top-dose-only effect, or effect the other way, or a change in a side signal; the % refers to the signal ratio
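Cell line TMD8 (human ABC DLBCL), stably expressing tet-inducible CBG68-IkBa fusion and CBR; IMDM/0.5% FBS; cpd up to 46 uM; dox induction, 4 h, 37C/5% CO2; dual luminescence; green/red ratio; MG132 control.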
D1 potentiator – human D1 dopamine receptor positive modulation; HEK293 TREx D1 cells, calcium flux, dopamine EC20 potentiation; AID 504651; P21728; actives 0.036% (n = 360,000); potentiation, % at 10 µM; in the data active = potentiation above about 30%
D1 antag – blocks dopamine activation of the human D1 receptor; actives 3.2% (n = 360,000); activity change, negative = inhibition, % at 10 µM; HEK293 TREx D1 cells, calcium flux, dopamine EC80; hits give low values; P21728; in the data active = activity change below about -30%
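Tetracycline-induced HEK293 Trex D1 cells, force-coupled to calcium, dye-loaded; compounds added and read 180 s, then EC80 dopamine added and calcium flux tracked kinetically another 180 s.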
D3 antag – antagonists of human D3 dopamine receptor; P35462; AID 652054; actives 2.5% (n = 360,000); D3R cells, DiscoveRx beta-arrestin luminescence, antagonist mode; hits give low values; max response, negative = inhibition, %; in the data active = max response below about -50%; inconclusive = no clear call, values can overlap the other calls
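Cells expressing the human receptor were seeded at 1500 cells/well, incubated overnight at 37 degrees C in 5% CO2, then exposed to library compounds with dopamine controls for 90 minutes at 37 degrees C before luminescent detection.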
Hits are given with their value; - = inactive; ? = inconclusive; . = not tested or not shown.

SMILES | D1 agonist | DRD3 agonist | BCR signal inh | D1 potentiator | D1 antag | D3 antag
COc1cccc(CN(C)C(=O)c2cccc(S(=O)(=O)N3CCN(c4ccccc4)CC3)c2)c1 | . | - | . | . | . | -
CCN1CCN(S(=O)(=O)c2ccc(Cl)c(C(=O)Nc3ccc(OC(F)F)cc3)c2)CC1 | - | - | - | - | -33 | -
O=C(CCC1COc2ccccc2O1)Nc1ccc(Cl)cn1 (stereo unspecified) | - | - | ? | - | - | -51.7
CCCN(CCC)C(=O)Cn1c(=O)n(-c2cccc(C(F)(F)F)c2)c(=O)c2c(C)c(C)sc21 | - | - | . | - | - | .
Cc1nn2c(=O)[nH]cnc2c1Cl | . | - | . | . | . | -
O=C(CCCNC(=O)c1ccc(Cl)cc1)NCc1ccccc1Cl | - | - | - | - | - | -
CC(C)Oc1cc(F)ccc1-c1cc(C(=O)Nc2cccc(C(F)(F)F)c2)[nH]n1 | . | - | . | . | . | -
Cc1ccc(Nc2cc(C)c3ccc(O)cc3n2)cc1C | 33 | - | ? | - | - | -57
CC1CCCCC1NC(=O)CCC(=O)N1CCOc2ccc(Cl)cc21 (stereo unspecified) | - | - | - | - | - | -53
O=c1c2cn[nH]c2[nH]c(=S)n1-c1ccccc1F | - | - | ? | - | - | -
O=S(=O)(c1ccccc1)N1CCN(c2nc(-c3ccc(F)cc3)nc3cc(Cl)ccc23)CC1 | - | . | . | - | - | .
CC(C)C(=O)NC(c1ccccc1)c1cc([N+](=O)[O-])c2cccnc2c1O (stereo unspecified) | - | - | - | - | - | -77
CCc1ccc([C@@H]2CC=C(C(=O)O)[C@H](c3ccc(C(C)(C)C)cc3)N2S(=O)(=O)c2ccc(C)cc2)cc1 | . | 31 | - | . | . | -
Brc1ccc(-c2csc(Nc3nc(-c4ccc(Br)cc4)cs3)n2)cc1 | - | - | ? | - | -30.1 | -
COc1ccc(Nc2nc(Nc3ccc(OC)cc3OC)nc(N3CCOCC3)n2)c(OC)c1 | - | 40 | . | - | - | .
CC(C)c1nc2c(s1)CCc1onc(-c3ccc(Cl)cc3)c1-2 | - | 31.7 | - | - | - | -
Oc1ccc(Nc2nc(-c3ccc(O)cc3)cs2)cc1 | 41.1 | - | ? | - | -31.8 | -
COc1cc(C2/C(=C(\O)c3ccc4c(c3)OCCO4)C(=O)C(=O)N2Cc2ccco2)cc(OC)c1OC (stereo unspecified) | - | - | - | - | -33 | -
CCCN(CCC)CC(O)Cn1c2ccccc2c2ccccc21 (stereo unspecified) | 31 | - | - | - | - | -
OCc1ccccc1OCCCN1CCC(Cc2ccccc2)CC1 | - | - | - | - | -39.2 | -66.0
COc1ccc(/C(O)=C/c2nc3ccccc3n(-c3ccccc3)c2=O)cc1 | 38.6 | - | - | - | - | -
O=C(CCNS(=O)(=O)c1ccc(Br)s1)NC1CCCC1 | - | - | - | - | - | -103.1
CCc1ccccc1NC(=O)CSc1nc2c(c(=O)[nH]1)CN(Cc1ccccc1OC)CC2 | - | - | . | - | - | .
CCOc1ccc(C(=O)NCc2cccs2)cc1 | - | - | - | - | - | -
COc1ccc(C)cc1NC(=O)CSc1ccc(-c2sc(C)nc2C)nn1 | - | - | - | - | -50 | -
SMILES | D1 agonist | DRD3 agonist | BCR signal inh | D1 potentiator | D1 antag | D3 antag
O=C(Nc1ccc2c(c1)OCCO2)c1ccc(NC(=O)C2CCCO2)cc1 (stereo unspecified) | - | - | - | - | -49.3 | -
COc1ccc(C(=O)NCCSCc2ccco2)cc1OC | - | - | - | - | -34 | -
CC1=C(C(=O)N2CCOCC2)CC(CC(=O)NCC2CCCCC2)C(=O)N1Cc1ccc(C(C)(C)C)cc1 (stereo unspecified) | . | - | . | . | . | -
COc1cc(NC(=S)NCCC(c2ccccc2)c2ccccc2)c(OC)cc1Cl | - | - | ? | - | - | -
COc1ccc(/C=N/Nc2nc(-c3ccc(Cl)cc3)cc(C(F)(F)F)n2)c(OC)c1 | - | - | - | - | - | -
COc1nc(-c2ccccc2)ccc1-c1noc(-c2ccccc2F)n1 | 159 | - | - | - | - | -
CN(C)c1oc(-c2ccc(COc3ccccc3)o2)nc1C#N | - | - | . | - | - | .
CC(C)C[C@H]1CNC(=O)C(=O)N1CC1CCN(CCC(C)c2ccccc2)CC1 (stereo partly specified) | . | - | . | . | . | ?
